# Test results as given in PubChem BioAssay AID847 (SRMLSC, 2007).
# Screen size: about 41,000 compounds; about 190 (0.46%) were called active. Many of the other results were omitted from the sample, so actives are more common in it than they were. A number with no mark means an inactive call.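 The calls were made as follows: active = viability at or below the median of all test compounds minus 3 SD, in both replicates if run twice (cut at about 45% in these data); inconclusive = duplicate replicates that disagree with each other; inactive = viability above that cutoff in every replicate.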
# Test: viability loss of SK-BR-3 cells – cell-based, human, 24 h, primary screen (AID 847);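 also: 100% = median untreated cell wells and 0% = median positive control drug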
# Conditions: SK-BR-3 viability, CellTiter-Glo ATP luminescence, at 10 µM, stronger effect = lower value
row,SMILES,viability
1,COc1ccccc1N1CCN(C(=O)c2ccc(S(=O)(=O)N3CCCCC3)cc2)CC1,123%
2,Cc1ccc2c(c1)c1ncn(CCC3=CCCCC3)c(=O)c1n2C,85.3%
3,Cc1sc2c(c1C)c(=O)n(-c1ccccc1)c1nncn21,90.1%
4,O=C(c1cccc(S(=O)(=O)N2CCOCC2)c1)N1CCOCC1,94.3%
5,COC(=O)C1(S(=O)(=O)C2(C(=O)OC)CCCC2)CCCC1,105%
6,OC(COc1ccccc1)Cn1cc(Br)cn1 (stereo not given),74.7%
7,CSCC[C@H](NC(=O)NCCc1ccc(F)cc1)C(=O)O,79.6%
8,CC(C)C(c1nnnn1CCc1ccccc1)N1CCN(C(=O)c2ccco2)CC1 (stereo not given),102%
9,COc1ccc(N2CC(C)Cn3c2nc2c3c(=O)n(Cc3ccccc3F)c(=O)n2C)c(OC)c1 (stereo not given),89.5%
10,FC(F)(F)c1cccc(Nc2ncnc3ccccc23)c1,90.1%
11,O=S(=O)(NCCNS(=O)(=O)c1ccccc1)c1ccccc1,87.2%
12,COC(=O)COc1ccc2oc(=O)cc(C)c2c1,87%
13,COc1ccc(S(=O)(=O)N2CCOCC2)cc1C(=O)Nc1nc2ccccc2s1,87.8%
14,O=C(O)c1ccc(F)c(S(=O)(=O)Nc2ccccc2)c1,99.6%
15,c1ccc(-c2nnc(SCc3nc4ccccc4[nH]3)o2)cc1,70.7%
16,O=C(Nc1cccc(C(=O)N2CCCC2)c1)c1ccccc1,91.4%
17,CCOC(=O)N1CCN(C(=O)CN(c2ccc(C)c(C)c2)S(=O)(=O)c2ccccc2)CC1,124%
18,Cn1c2c(c(=O)n(C)c1=O)CN(Cc1ccco1)CN2,83.8%
19,O=S(=O)(O)c1nc2ccccc2n1Cc1ccc(Cl)cc1Cl,98.8%
20,CCn1nc(NC(=O)c2ccco2)c2cc3ccc(C)cc3nc21,79.8%
21,O=C(Nc1ccccc1N1CCN(C(=O)c2ccccc2)CC1)c1ccc2c(c1)OCO2,68%
22,CCOC(=O)c1c(C)n(C)c2ccc(OC)c(NC(=O)CN3CCC4(CC3)OCCO4)c12,88.1%
23,Cc1ccc(S(=O)(=O)N2CCC(C(=O)N[C@@H](C)C(=O)NCCc3ccccc3)CC2)cc1,100%
24,Cc1cccc(N2CC(C)Cn3c2nc2c3c(=O)n(CC(=O)OCc3ccccc3)c(=O)n2C)c1 (stereo not given),72.3%
25,COC(=O)[C@H](CCSC)NC(=O)Nc1ccc(OC)cc1,86.4%

row,SMILES,viability
1,CSCCC(Nc1nc2ccccc2s1)C(=O)O (stereo not given),81.1%
2,CC(C)OCCCNc1nc2c(c(=O)n(Cc3ccccc3F)c(=O)n2C)n1C,68.2%
3,COC(=O)c1cn(CC(=O)NCc2cccs2)c2ccccc12,108%
4,O.O.O.O=S(=O)([O-])OC[C@H]1O[C@@H](O[C@]2(COS(=O)(=O)[O-])O[C@H](OS(=O)(=O)[O-])[C@@H](OS(=O)(=O)[O-])[C@@H]2OS(=O)(=O)[O-])[C@H](OS(=O)(=O)[O-])[C@@H](OS(=O)(=O)[O-])[C@@H]1OS(=O)(=O)[O-].[Al],89.7%
5,Cc1cc(N2CCN(Cc3ccc4c(c3)OCO4)CC2)n2ncnc2n1,88.1%
6,CCCC(NS(=O)(=O)c1ccc(OC)cc1)C(=O)O (stereo not given),97.5%
7,O=c1[nH]c(-c2ccccc2)c(-c2ccccc2)[nH]1,96.3%
8,COc1ccccc1-n1nnnc1S(=O)(=O)Cc1ccc(Cl)cc1,95.1%
9,CCOC(=O)c1cnc(-n2nc(C)cc2C)nc1-n1nc(C)cc1C,108%
10,C=CCNc1nnc(C)c2ccccc12,94.2%
11,O=C(CCCC(=O)N(CC(=O)NC1CCCC1)Cc1ccccc1Cl)Nc1ccccn1,73.7%
12,O=C(Nc1c(C(=O)N2CCCCC2)cnn1-c1ccccc1)c1ccco1,81.5%
13,CCOC(=O)[C@H]1CCC[C@@H](NS(=O)(=O)c2ccc(NC(C)=O)cc2)C1,73.8%
14,CCC(=O)Nc1cccc(NC(=O)CSc2nnnn2C2CCCC2)c1,69%
15,C=CCN1C(=O)C(O)(CC(=O)c2ccc(Cl)cc2)c2ccccc21 (stereo not given),86.7%
16,Cc1cccc(OCc2nnc(SCC(=O)N3CCN(C(=O)c4ccco4)CC3)n2C)c1C,112%
17,CCCCNc1nc2c(c(=O)[nH]c(=O)n2C)n1CCOc1ccccc1,114%
18,CCCC(=O)Nc1cc(OCC)c(NC(=O)NC2CCCCC2)cc1OCC,128%
19,NC(=O)C1CCN(C2OC(=O)c3ccccc32)CC1 (stereo not given),93.2%
20,CC(=O)N(CN1C(=O)C2CC=CCC2C1=O)c1cccc(Cl)c1 (stereo not given),102%
21,CN(C)Cc1c(C#N)c2ccccc2n1C,99.7%
22,Cc1nc2cc(-c3ccc(F)cc3)nn2c(N2CCOCC2)c1C,89.5%
23,CC(=O)N1CCC(C(=O)Nc2nc(-c3ccccc3)ns2)CC1,96.3%
24,CN1CCN(CC(=O)C23CC4CC(CC(C4)C2)C3)CC1,122%
25,COc1ccc(C(=O)Cn2nnc(-c3ccc(N4CCOCC4)cc3)n2)cc1OC,88.3%

row,SMILES,viability
1,COc1ccc(C(=O)N2CCC(C(=O)Nc3cccc(C)c3)CC2)cc1OC,106%
2,CCN(CC)C(=O)CSc1nnc(-c2cccc(OC)c2)o1,88.1%
3,COc1ccc(C2C(C#N)=C(N)Oc3n[nH]c(C)c32)cc1CN1CCN(c2ccc(F)cc2)CC1 (stereo not given),67%
4,COc1ccc(Br)cc1/C=N/n1c(C)nnc1C,96.9%
5,Cc1cc(C)cc(NC(=O)N2CCC(NC(=O)c3ccc(F)cc3)CC2)c1,103%
6,COc1ccc2[nH]c3ccc(OC)cc3c2c1,89.2%
7,C=CCSC1=C(C#N)C(c2cc(Br)c(O)c(OC)c2)CC(=O)N1 (stereo not given),86.3%
8,COc1ccc(C2CC(c3ccc(C)cc3)Nc3nc(N)nn32)cc1 (stereo not given),102%
9,CCc1ccc(-c2nnn(Cc3nn[nH]n3)n2)cc1,112%
10,CCCOc1ccc(CN(CCO)CCO)cc1C(=O)OC,94.7%
11,CCOC(=O)Cc1csc(NC(=O)C(C)(C)C)n1,89.5%
12,CCOC(=O)c1sc(NC(=O)c2cc(S(=O)(=O)N3CCOCC3)ccc2C)nc1C,88.3%
13,CC(=O)Nc1ccc(S(=O)(=O)Nc2cccc(NC(=O)C(C)(C)C)c2)cc1,84.7%
14,O=C(NC(c1ccccc1)c1ccccc1)N1CCN(CCO)CC1,93%
15,CC(C)NS(=O)(=O)c1ccc(OCC(=O)Nc2ccc3c(c2)OCCO3)cc1,86.3%
16,CC(c1ccccc1)n1c(NCCCn2ccnc2)nc2c1c(=O)[nH]c(=O)n2C (stereo not given),62.8%
17,CC(C)=C(NC(=O)c1ccco1)C(=O)NCCc1nc2ccccc2[nH]1,122%
18,CC(C(=O)O)N1C(=O)c2cccc3cccc1c23 (stereo not given),91.2%
19,O=C(CSc1nnc(Cc2ccccc2)n1-c1ccccc1)N1CCOCC1,87.4%
20,CCCc1[nH]nc2c1C(C1CC=CCC1)C(C#N)=C(N)O2 (stereo not given),96.8%
21,O=C(CSc1ncccn1)NCCc1ccccc1,89.6%
22,O=C(c1ccco1)N(Cc1nc2ccccc2c(=O)[nH]1)C1CCCC1,87.8%
23,Cc1cc(C)c2cc(CN(Cc3cccs3)Cc3nnnn3CC3CCCO3)c(=O)[nH]c2c1 (stereo not given),83.1%
24,CC1(C)NC(=O)N(CCOc2cccc(Oc3ccccc3)c2)C1=O,94.6%
25,CCOC(=O)c1ccc(N2C(=O)CC(N3CC(C)OC(C)C3)C2=O)cc1 (stereo not given),82.9%

row,SMILES,viability
1,CCOC(=O)C1CCCN(C(=O)c2cncc(Br)c2)C1 (stereo not given),89.5%
2,C=CCn1c(CSc2nc3ccccc3s2)nnc1SCC(=O)NCc1ccco1,125%
3,CCC(=O)Nc1ccccc1C(=O)N1CCN(Cc2ccccc2)CC1,90.1%
4,C=CCC(NCCCO)c1cccc(OC)c1OC (stereo not given),107%
5,CC(=O)CSc1nnc(CSc2ncccn2)n1C1CCCCC1,77.2%
6,COc1ccc(CCNC(=O)CSc2nc(C)nc3c2oc2ccccc23)cc1OC,131%
7,Cc1ccc(C(=O)NCCNS(=O)(=O)c2ccccc2)cc1,104%
8,Cc1ccc(S(=O)(=O)NCc2nc3ccccc3c(=O)n2N)cc1,87.3%
9,O=C1CCC(=O)N1CCOP1(=O)COc2ccccc2OC1,98.7%
10,CN1CCN(S(=O)(=O)c2ccc(NC(=O)c3ccco3)cc2)CC1,85.4%
11,C#CCN1CC(C)/C(=N/O)CC1C (stereo not given),108%
12,CCOc1cccc(-c2nn3c(-c4ccccn4)nnc3s2)c1,116%
13,CCOC(=O)Cc1csc(NC(=O)CSc2nc(C)cc(=O)[nH]2)n1,43.4% (active)
14,c1nc(COc2nsnc2N2CCOCC2)cs1,90.4%
15,COc1ccc(S(=O)(=O)N2CCC(C(=O)N3CCOCC3)CC2)cc1OC,101%
16,O=C(Oc1ccccc1)c1ccc2nccnc2c1,80.4%
17,O=C(NCc1cccs1)C1CCN(S(=O)(=O)c2ccc3c(c2)OCCO3)CC1,95.3%
18,CCOC(=O)Cn1c(SC)nc2sc3c(c2c1=O)CC(C)(C)OC3,93.7%
19,N=c1c2c3c(sc2ncn1N)CCCCC3,86%
20,Cc1cc(NC(=O)CCC2COc3ccccc3O2)no1 (stereo not given),94.5%
21,Cc1ccc(NC(=O)Cn2nc(C)c3ccccc3c2=O)c(C)c1,112%
22,CCOc1cc(/C=N/O)cc(Br)c1OC,90.1%
23,O=C(CSc1nnnn1-c1ccc2c(c1)CCC2)Nc1ccc2c(c1)OCCO2,86.1%
24,CSc1nsc(SC)c1NC(=O)OC1CCCCC1,106%
25,c1cnc(NC2C3CC4CC(C3)CC2C4)nc1 (stereo not given),98.3%
